The list is not random: actives were taken first. Their share in the collection is about 1.2%.
BioA inh: blocks M. tuberculosis BioA enzyme activity | inhibition, % at 9.99 µM | purified M. tuberculosis BioA enzyme, plate reader | 360,000 compounds, 0.096% hits; in the data active = inhibition above about 40%
FadD28 binding: blocks FadD28 binding to the bisubstrate probe; fluorescence polarization; inhibition, % at 12.5 µM; 360,000 compounds, 0.22% hits; AID 588549; in the data active = inhibition above about 8.5%, passing the limit was not always enough
PrP UTR inh: suppresses PrP 5' UTR mRNA reporter expression. inhibition, % (test concentration not listed). cell-based PrP 5' UTR mRNA reporter, plate reader. 340,000 compounds, 0.35% hits; in the data active = inhibition above about 52%; note: 0 = median of the neutral control wells
PfHsp40 yeast: rescue of PfHsp40-mediated yeast toxicity | AID 504582 | 340,000 compounds, 0.68% hits | S. cerevisiae expressing PfHsp40, growth rescue, ATP luminescence | growth rescue, % at 12.5 µM; in the data active = growth rescue above about 28%, passing the limit was not always enough;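 note: yeast W303a lacking pdr1 and pdr3 grown in galactose medium; growth measured after three days at 30 °C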
Y pestis TopoI: Y. pestis Topo-I inhibition via cleavage products. Y. pestis Topo-I cleavage product accumulation, plate reader. activity, % at 10 µM. 360,000 compounds, 0.064% hits; in the data active = activity above about 50%, passing the limit was not always enough
TcdB inh: blocks C. difficile toxin B glycohydrolase activity. inhibition, % at 9.99 µM. TcdB glycohydrolase enzymatic assay, plate reader. 350,000 compounds, 0.24% hits. P18177; in the data active = inhibition above about 10%
Numbers without * were called inactive; / = no result given.

SMILES | BioA inh | FadD28 binding | PrP UTR inh | PfHsp40 yeast | Y pestis TopoI | TcdB inh
CCCCCCC(C)(C)c1ccc([C@@H]2C[C@H](O)CC[C@H]2CCCO)c(O)c1 | 0 | -9 | -21 | 68* | 25 | 2
C[C@H](CO)N1C[C@H](C)[C@H](CN(C)C(=O)Nc2ccc(C(F)(F)F)cc2)Oc2ccc(NC(=O)c3ccncc3)cc2CC1=O | 0 | / | / | / | / | /
CCc1ccc(C(C)NC(=O)c2cc(C)oc2C)cc1 (stereo not given) | 0 | -5 | -8 | 47* | -5 | /
O=c1oc(-c2ccccc2)cc2ccccc12 | 0 | -1 | / | / | -7 | 6
Cc1ccc(-n2[nH]c(C)c(/C=N/NC(=O)c3ccc(O)cc3O)c2=O)cc1 | 1 | 0 | -1 | 76* | 3 | /
COc1ccc(NC(=O)C2CC(=O)N(c3ccccc3F)C2)cc1S(=O)(=O)N1CCCCC1 (stereo not given) | 4 | -1 | / | / | 8 | 13*
Cn1cnnc1SCC(=O)c1cc2ccccc2o1 | / | -1 | -33 | 0 | -2 | 0
CCCCn1c(=O)c(C(=O)NCc2ccncc2)c(O)c2ccccc21 | 0 | -4 | -6 | 219* | 34 | /
COc1ccc(OCc2cc(-c3ccc(Cl)cc3)no2)cc1 | 0 | -3 | -23 | 6 | 1 | 19*
COc1ccc(/C=N/NC(=O)c2[nH]c3ccc(Br)cc3c2-c2ccccc2)c(C(=O)O)c1OC | 2 | -9 | -23 | -1 | 8 | -1
COc1ccc(NC(=O)Nc2ccc3c(c2)C(=O)N([C@H](C)CO)C[C@@H](C)[C@H](CN(C)S(=O)(=O)c2c(C)noc2C)OCCCC[C@H](C)O3)cc1 | -1 | / | / | / | / | /
CCOc1cc([N+](=O)[O-])cc(/C=N/NC(=O)c2c(-c3ccccc3)noc2C)c1O | 0 | 0 | -14 | 261* | -6 | /
COc1ccccc1C(=O)Nc1cccc(Oc2c(F)c(F)c(F)c(F)c2F)c1 | -2 | -3 | -14 | 0 | 16 | 13*
CC(C)S(=O)(=O)c1nsc2nc(=O)c(/C=C3\C=Nc4ccccc43)c(N)n12 | 1 | 30* | -12 | 0 | 4 | 0
COC(=O)c1ccc([N+](=O)[O-])c(CS(=O)(=O)c2ccc(Cl)cc2)c1 | 8 | -2 | -1 | -2 | -3 | 3
C=CCn1c(-c2cc(-c3ccc(C)cc3)nc3ccccc23)n[nH]c1=S | / | -6 | -39 | 414* | 20 | 3
O=C(CN1C(=O)NC2(CCCc3ccccc32)C1=O)NCc1cccs1 (stereo not given) | 3 | -1 | -20 | 0 | 2 | 15*
O=C(N/N=C/c1cn(Cc2ccccc2)c2ccccc12)c1cccnc1 | / | -2 | 24 | 0 | 12 | 2
Cc1ccc(/C=C/C(=O)C2C(=O)c3ccccc3C2=O)cc1 | / | 11* | 12 | 2 | 2 | 1
CCCNC(=O)N(C)C[C@H]1Oc2cc(C#CC(C)C)ccc2S(=O)(=O)N([C@@H](C)CO)C[C@@H]1C | 1 | / | / | / | / | /
C[C@@H]1CN([C@H](C)CO)C(=O)Cc2cc(NC(=O)Nc3cccc4ccccc34)ccc2O[C@H]1CN(C)Cc1ccncc1 | -3 | / | / | / | / | 1
S=C(NC1CCCC1)N1CCN(c2cccc(Cl)c2)CC1 | / | -1 | -25 | 47* | 19 | 1
CCOC(=O)c1sc(-c2ccc(Cl)cc2Cl)nc1O | / | 0 | -15 | 60* | 2 | -1
Cc1cccnc1Nc1nc(-c2ccccn2)cs1 | 0 | 2 | -28 | 77* | 1 | /
C/C(=N\NC(N)=S)c1ccc2c(c1)OCCO2 | / | -1 | -3 | 0 | 4 | 12*
SMILES | BioA inh | FadD28 binding | PrP UTR inh | PfHsp40 yeast | Y pestis TopoI | TcdB inh
O=S(=O)(Nc1ccc(-n2cccc2)cc1)c1ccc(F)cc1 | 2 | 1 | 9 | 3 | -4 | 2
CO[C@H]1CN(C)C(=O)c2ccc(NC(=O)NC(C)C)cc2OC[C@H](C)N(C(=O)NC(C)C)C[C@H]1C | -1 | / | / | / | / | -1
Cc1ccc(C(=O)Nc2ccc3ccccc3n2)cc1 | 0 | -2 | -32 | 0 | 10 | 1
CN(C)c1ccc(C=C2C=Cc3ccccc32)cc1 | -2 | 1 | -10 | -1 | -6 | 1
CO[C@@H]1CN(C)C(=O)c2ccc(NC(=O)C3CCOCC3)cc2OC[C@@H](C)N(CC2CC2)C[C@H]1C | -2 | / | / | / | / | -2
O=C(c1ccc(N2CCOCC2)cc1)N1CCCC(Nc2ccccc2)C1 (stereo not given) | -1 | 0 | -8 | 0 | 6 | 0
Cc1ccc(F)c(NC(=O)/C(C#N)=C(\O)c2ccc(C(C)(C)C)cc2)c1 | / | 29* | -8 | 0 | 0 | -2
CC(/C=C/c1ccco1)=N\NC(=O)c1cc(Cl)ccc1O | / | 5 | -2 | 75* | -14 | 1
O=c1c2c([nH]c3ccccc13)CCCC2 | 0 | -1 | -10 | 1 | -1 | /
COC(=O)COc1ccc(-c2ccccc2)cc1C=O | / | -4 | -25 | 64* | 11 | 1
O=C(c1cccc(COc2ccc(Cl)cc2Cl)c1)N1CCN(c2ccccn2)CC1 | -1 | -5 | -148 | 28* | 21 | /
CCc1cccc2sc(N3CCN(C(=O)c4ccc([N+](=O)[O-])o4)CC3)nc12 | 0 | -3 | -56 | 39* | 25 | /
Cc1ccccc1[N+](=O)[O-] | -1 | -2 | -11 | 0 | 3 | 1
O=C(C[C@@H]1CC[C@@H]2[C@H](COC[C@@H](O)CN2C(=O)Nc2ccc(Cl)cc2)O1)NC1Cc2ccccc2C1 | -4 | / | / | / | / | -8
CCCCCn1c(N2CCC(Cc3ccccc3)CC2)nc2c1c(=O)[nH]c(=O)n2C | 0 | -4 | -5 | 3 | 44 | /
CN1c2ccc(-c3ccc(C#N)cc3)cc2[C@@H]2[C@@H](CCN2C(=O)c2cccc(F)c2)[C@H]1CO | 33 | / | / | / | / | -1
O=C(O)c1ccc(N=N/C(=N\Nc2ccc(C(=O)O)cc2)c2ccccc2)cc1 | 3 | 3 | -8 | 0 | -15 | 0
O=C(COC(=O)c1ccc(Cl)c(S(=O)(=O)N2CCCCCC2)c1)Nc1ccccc1 | / | 62* | -31 | -1 | 13 | 1
O=C(CSc1ccc(-c2ccccn2)nn1)NCc1ccc(Cl)cc1 | / | -1 | -16 | 331* | 5 | 1
Nc1ccc(-c2nc3ccc(N)cc3[nH]2)cc1 | / | 14* | -13 | -1 | -39 | 8
O=C(Nc1ccc(Cl)cn1)c1cccc(S(=O)(=O)N2CCCCCC2)c1 | 2 | -2 | / | / | 13 | 1

Assay outcomes (PubChem)
